{
  "source": "PubChem BioAssay AID652117",
  "about": "(Broad Institute, 2013)",
  "note": "Potency and affinity values are given separately. Activity calls are given as the source filed them.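 The calls were made as follows: active = compounds whose fitted half-maximal cell-killing dose is no more than twice the top tested dose; inconclusive = flat moderate loss of cell viability, or an unreliable curve fit; inactive = the rest.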",
  "data": [
    {"experiment": "HeLa cell cytotoxicity, dose response, cytotoxicity control, ATP luminescence, dry powder (AID 652117)", "conditions": "HeLa viability, CellTiter-Glo ATP luminescence, 48 h; series mostly up to 26 µM", "values": [
      {"smiles": "CCOC(=O)C1(Cc2ccccc2)CCN(Cc2ccc(O)c(Cl)c2)CC1", "outcome": "inactive"},
      {"smiles": "CCOC(=O)C1(CCOc2ccccc2)CCN(Cc2ccc3[nH]c(=O)oc3c2)CC1", "outcome": "inactive"},
      {"smiles": "CCOC(=O)C1(CCOc2ccccc2)CCN(Cc2ccc(OC)c(Cl)c2)CC1", "outcome": "inactive"},
      {"smiles": "C=CCOc1ccc(CN2CCC(CCOc3ccccc3)(C(=O)N(C)CC)CC2)cc1Cl", "outcome": "inactive"},
      {"smiles": "CCOC(=O)C1(CCOC)CCCN(Cc2ccc(Cl)cc2)C1", "note": "(stereo not given)", "outcome": "inactive"},
      {"smiles": "CCN(C)C(=O)C1(CCOc2ccccc2)CCN(Cc2ccc(O)c(Cl)c2)CC1", "outcome": "inactive"},
      {"smiles": "CCOC(=O)C1(CCOc2ccccc2)CCN(C(=O)OC(C)(C)C)CC1", "outcome": "inactive"},
      {"smiles": "CCOC(=O)C1(CCOC)CCN(Cc2ccc(O)c(Cl)c2)CC1", "outcome": "inactive"},
      {"smiles": "CCOC(=O)C1(CCOc2ccccc2)CCN(C(=O)c2ccc(O)c(Cl)c2)CC1", "outcome": "inactive"},
      {"smiles": "CCOC(=O)C1CCN(C(=O)OC(C)(C)C)CC1", "outcome": "inactive"},
      {"smiles": "C/C1=C\\[C@@H](O)C(C)(C)CCCC2(C)OC2C[C@@H]1OC(=O)c1ccc(O)cc1", "note": "(stereo not given in full)", "outcome": "inactive"},
      {"smiles": "C=CCOc1ccc(CN2CCC(CCOc3ccccc3)(C(=O)N3CCCC3)CC2)cc1Cl", "outcome": "inactive"},
      {"smiles": "C=CCOc1ccc(CN2CCC(CCOc3ccccc3)(C(=O)NC3CCCC3)CC2)cc1Cl", "outcome": "inactive"},
      {"smiles": "C=CCOc1ccc(CN2CCC(CCOc3ccccc3)(C(=O)O)CC2)cc1Cl", "outcome": "inactive"},
      {"smiles": "C=CCOc1ccc(CN2CCC(CCOc3ccccc3)(C(=O)NCC)CC2)cc1Cl", "outcome": "inactive"},
      {"smiles": "O=C(N1CCCC1)C1(CCOc2ccccc2)CCN(Cc2ccc(O)c(Cl)c2)CC1", "outcome": "inactive"},
      {"smiles": "CCOC(=O)C1(CCOc2ccccc2)CCN(Cc2ccc(OC)cc2)CC1", "outcome": "inactive"},
      {"smiles": "CCNC(=O)C1(CCOc2ccccc2)CCN(Cc2ccc(O)c(Cl)c2)CC1", "outcome": "inactive"},
      {"smiles": "CCOC(=O)C1(Cc2cccc(OC)c2)CCN(Cc2ccc(O)c(Cl)c2)CC1", "outcome": "inactive"},
      {"smiles": "CCOC(=O)C1(CCOc2ccccc2)CCN(Cc2ccc(O)cc2)CC1", "outcome": "inactive"},
      {"smiles": "C/C1=C\\C[C@H](OC(=O)c2ccc(O)cc2)/C(C)=C/[C@@H](O)C(C)(C)CCC1", "outcome": "inactive"},
      {"smiles": "C=CCOc1ccc(CN2CCC(CCOc3ccccc3)(C(=O)OCC)CC2)cc1Cl", "outcome": "inactive"},
      {"smiles": "O=C(NC1CCCC1)C1(CCOc2ccccc2)CCN(Cc2ccc(O)c(Cl)c2)CC1", "outcome": "inactive"},
      {"smiles": "CCOC(=O)C1(CCOc2ccccc2)CCN(Cc2ccc(O)c(Cl)c2)CC1", "outcome": "inactive"},
      {"smiles": "O=C(Nc1ccccc1)C1(CCOc2ccccc2)CCN(Cc2ccc(O)c(Cl)c2)CC1", "outcome": "inactive"}
    ]}
  ]
}
